# eIF4E-4G inh: eIF4E/eIF4G interaction inhibition in translation initiation; AID 782; 220,000 tested, 0.37% active; P63073+Q04637; inhibition, % at 21.7 µM; TR-FRET eIF4E-eIF4GI(517-606) binding, 2 h;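 further: 0% = full FRET control wells and 100% = background wells lacking eIF4GI fragment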
# p47phox inh: blocks human p47phox regulatory protein of NADPH oxidases. P14598. p47phox/p22phox peptide binding, fluorescence polarization, 2 h. inhibition, % at 24.7 µM. 220,000 tested, 0.53% active;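 further: 0% = p47phox with labelled peptide and 100% = labelled peptide alone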
# UBC9 SUMO inh: SUMOylation inhibition | P63279 | HTRF SUMOylation assay, SAE1/SAE2 + UBC9, in vitro | inhibition, % at 35 µM | 290,000 tested, 0.36% active; in the data active means inhibition above about 50%, passing the limit was not always enough
# Target sequence (P63279 whole entry, looked up): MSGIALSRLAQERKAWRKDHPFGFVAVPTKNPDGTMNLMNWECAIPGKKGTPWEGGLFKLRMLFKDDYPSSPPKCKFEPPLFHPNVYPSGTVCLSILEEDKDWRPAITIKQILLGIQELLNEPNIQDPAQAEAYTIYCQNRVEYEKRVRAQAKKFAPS
# 14-3-3 Bad inh: disrupts binding of bovine 14-3-3 zeta to phospho-Bad peptide; inhibition, % at 21.7 µM; 220,000 tested, 0.71% active; AID 781; TR-FRET 14-3-3zeta/Dy647-pBad peptide displacement, 1 h;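 active means inhibition above about 70%, limit read from the data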;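 further: 0% = full 14-3-3 plus peptide FRET controls and 100% = background without 14-3-3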
# An asterisk follows results filed as active; / = not tested or not shown. Rows were chosen to be rich in hits. Some 1.3% of all compounds tested hit in one or more screens of this group.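 How the source made its calls, unless noted: active means inhibition above about 30% (limit read from the data); inactive means the rest.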
SMILES,eIF4E-4G inh,p47phox inh,UBC9 SUMO inh,14-3-3 Bad inh
Cc1cccc(-n2c(-c3cccs3)nc3ccccc3c2=O)c1,1.3,-13.1,6.2,71.0*
CC(C)n1c(O)c(C=NCc2ccccc2)c(=O)[nH]c1=S,-1.6,-5.5,14.7,0.5
Fc1ccc2c(c1)nnn2C1CCN(Cc2nnnn2C2CCCCC2)CC1,-1.4,-8.9,6.4,79.6*
Fc1ccc2c(c1)nnn2C1CCN(Cc2c(Cl)cccc2Cl)CC1,2.4,-15.2,-5.7,-8.2
Cc1nc2cc(F)ccc2n1C1CCN(Cc2nnnn2CCc2ccccc2)CC1,-6.8,-1.4,28.2,80.2*
CC(C)(C#CC(=O)O)OOC(c1ccccc1)(c1ccccc1)c1ccccc1,/,/,14.8,/

# Screens from PubChem BioAssay.
